The results in this text go back to PubChem BioAssay (NCI).

Some test systems named below: HCT-15 colon; SNB-75 CNS; SNB-19 CNS; U251 CNS; SK-MEL-5 melanoma; UACC-62 melanoma; LOX IMVI melanoma; SK-MEL-28 melanoma; SK-MEL-2 melanoma; SN12C renal; UO-31 renal; TK-10 renal; ACHN renal; CAKI-1 renal; CCRF-CEM leukemia; MOLT-4 leukemia; PC-3 prostate; A498 renal; EKVX NSCLC.
Assay in all cases: NCI-60 one-dose screen, 48 h (100 = growth as untreated, 0 = no growth, -100 = all killed)
Common to all, as to details: 10 µM unless noted

This is part of a sample that, as a whole, favours compounds with a hit. Of some 83,000 tested, about 20% had one in any assay.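 The endpoint reported here, percent growth, reads 100 for growth as untreated, 0 for no net growth and -100 for all cells dead.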 Values without a mark were called inactive. Active and inactive are the calls of the source. Rule for the calls: active = growth percent below 10; inactive = the rest.

In the case of `COc1ccc(-c2nc3sccn3c2-c2ccnc(NCCCNS(=O)(=O)c3ccc(F)cc3)n2)cc1`, the growth was 2.92% (active) with HCT-15 colon; 40.4% in the assay with SNB-75 CNS; 42.6% in the assay with SNB-19 CNS; 26.1% in the assay with U251 CNS; -59.6% (active) with SK-MEL-5 melanoma; -34.4% (active) with UACC-62 melanoma. The growth was 6.15% (active) in the assay with LOX IMVI melanoma; 11.5% in the assay on SK-MEL-28 melanoma; -0.52% (active) with SK-MEL-2 melanoma; 14.3% in the assay on SN12C renal; 4.56% (active) in the assay on UO-31 renal; 52.9% in the assay on TK-10 renal. For the same molecule, the growth in the assay with ACHN renal is 2.12% (active); in the assay on CAKI-1 renal it was 21.8%; in the assay on CCRF-CEM leukemia it was 9.5% (active); in the assay with MOLT-4 leukemia it was 6.65% (active).
As to `FC(F)(F)c1cccc(-n2nnc3cnc(Nc4ccc(N5CCCCC5)cc4)nc32)c1`, the growth was 66.1% in the assay with HCT-15 colon; 65.7% in the assay with SNB-75 CNS; 94.3% in the assay on SNB-19 CNS; 62.9% with U251 CNS; 50.2% with PC-3 prostate; 86.7% with SK-MEL-5 melanoma. Also, the growth is 48.2% in the assay on UACC-62 melanoma; 90% in the assay on LOX IMVI melanoma; -0.691% (active) in the assay with SK-MEL-28 melanoma; 96.8% in the assay on SK-MEL-2 melanoma; 91% with SN12C renal; 100% in the assay on UO-31 renal. Moreover, the growth is 97.2% with TK-10 renal; 56% in the assay on ACHN renal; 72.9% in the assay with CAKI-1 renal; 89.4% in the assay on A498 renal; 63% with MOLT-4 leukemia.
Consider `OCc1c(-c2ccccc2)nc2sccn12`, for which the growth with HCT-15 colon was 97.2%; in the assay with SNB-75 CNS it was 122%; in the assay on SNB-19 CNS, 85.5%; in the assay on U251 CNS, 95.6%; in the assay with SK-MEL-5 melanoma it was 80.2%; with UACC-62 melanoma it was 101%. Further, the growth with LOX IMVI melanoma is 104%; in the assay with SK-MEL-28 melanoma, 122%; with SK-MEL-2 melanoma it was 108%; with EKVX NSCLC, 86.9%; in the assay with SN12C renal, 105%; in the assay with UO-31 renal, 94.8%. Moreover, the growth is 106% in the assay on TK-10 renal; 98.4% in the assay with ACHN renal; 96.6% in the assay with CAKI-1 renal; 95.9% with A498 renal; 17.9% in the assay with CCRF-CEM leukemia; 117% with MOLT-4 leukemia.
Turning to `Cc1cccc(-n2c(C)nc3ccc(NC(=O)NCCCl)cc3c2=O)c1`, the growth in the assay on HCT-15 colon is 93.8%; with SNB-75 CNS, 77.5%; with SNB-19 CNS, 101%; in the assay on U251 CNS, 100%; in the assay with PC-3 prostate, 93.5%; with SK-MEL-5 melanoma, 102%. Further, the growth in the assay on UACC-62 melanoma was 103%; with LOX IMVI melanoma it was 95.6%; in the assay on SK-MEL-28 melanoma it was 113%; in the assay on SK-MEL-2 melanoma it was 114%; in the assay with SN12C renal, 107%; in the assay with UO-31 renal, 94.2%. In addition, the growth is 99.6% with TK-10 renal, 111% in the assay with ACHN renal, 97.6% in the assay with CAKI-1 renal and -43.7% (active) with CCRF-CEM leukemia.
As for `CC1CCN(C(=O)CSc2nc3sc4c(c3c(=O)[nH]2)CCCC4)CC1`, the growth is 102% in the assay with HCT-15 colon; 99.5% in the assay with SNB-75 CNS; 106% with SNB-19 CNS; 95.5% in the assay with U251 CNS; 100% with PC-3 prostate; 91.8% with SK-MEL-5 melanoma. The growth in the assay on UACC-62 melanoma was 105%; with LOX IMVI melanoma, 86.4%; in the assay with SK-MEL-28 melanoma, 125%; in the assay on SK-MEL-2 melanoma, 80.2%; with EKVX NSCLC, 98.9%; in the assay with SN12C renal, 102%. Further, the growth was 82.6% in the assay with UO-31 renal; 163% with TK-10 renal; 101% in the assay with ACHN renal; 96.4% in the assay with CAKI-1 renal; 95.8% in the assay with A498 renal; 74.4% in the assay with CCRF-CEM leukemia. Further, in the assay with MOLT-4 leukemia, the growth is 98.5%.
For `CCCCCCCCCCn1cc[n+](C)c1`, the growth in the assay with HCT-15 colon was 82%; in the assay with SNB-75 CNS, -10.6% (active); in the assay on SNB-19 CNS, 45.5%; in the assay with PC-3 prostate it was 6.6% (active); with SK-MEL-5 melanoma, -33.1% (active); in the assay with UACC-62 melanoma, 31.1%. In addition, the growth is 23.9% in the assay with LOX IMVI melanoma; 34.9% in the assay with SK-MEL-28 melanoma; 13.1% with SK-MEL-2 melanoma; 19.4% in the assay with SN12C renal; 65.7% in the assay on UO-31 renal; -1.53% (active) in the assay on TK-10 renal. Further, the growth in the assay on ACHN renal was 45%; in the assay on CAKI-1 renal it was 28.8%; in the assay on A498 renal, 12.4%; in the assay with MOLT-4 leukemia, 78.6%.
Regarding `Nc1ccc(S(=O)(=O)c2ccc(Cl)cc2)cc1`, the growth in the assay with HCT-15 colon was 97.8%; in the assay with SNB-75 CNS it was 79.7%; with SNB-19 CNS it was 93.9%; in the assay with U251 CNS, 105%; in the assay on PC-3 prostate it was 89.7%; with UACC-62 melanoma, 85.8%. Moreover, the growth is 95.6% with LOX IMVI melanoma; 102% in the assay on SK-MEL-28 melanoma; 98.4% in the assay with SK-MEL-2 melanoma; 94.7% in the assay with EKVX NSCLC; 95.3% in the assay on SN12C renal; 86.4% with UO-31 renal. In addition, the growth with TK-10 renal is 96.4%; in the assay on ACHN renal, 97.1%; in the assay with CAKI-1 renal it was 93.6%; in the assay on A498 renal, 108%; in the assay with CCRF-CEM leukemia, 111%; in the assay on MOLT-4 leukemia it was 103%.
In the case of `CC(=O)Nc1nc(C(=O)N2N=C(C)/C(=C/c3ccc(Cl)cc3)C2=O)cs1`, the growth in the assay on HCT-15 colon was 100%; with SNB-75 CNS, 98.3%; in the assay on SNB-19 CNS it was 104%; in the assay with U251 CNS, 101%; in the assay on PC-3 prostate, 98%; in the assay with SK-MEL-5 melanoma it was 104%. For the same molecule, the growth in the assay on UACC-62 melanoma is 111%; in the assay on LOX IMVI melanoma, 101%; with SK-MEL-2 melanoma, 90.5%; in the assay on SN12C renal, 105%; in the assay on UO-31 renal, 82.4%; in the assay with TK-10 renal it was 123%. Also, the growth with ACHN renal is 108%; in the assay on CAKI-1 renal it was 100%; with A498 renal it was 117%; in the assay on CCRF-CEM leukemia, 99.6%; in the assay with MOLT-4 leukemia, 91.7%.
As to `O=C(Nc1cccc(Cl)c1)c1cc([N+](=O)[O-])ccc1O`, the growth was 61.7% with HCT-15 colon; 67.8% in the assay with SNB-75 CNS; 53.3% in the assay on SNB-19 CNS; 47.5% in the assay with U251 CNS; 35.4% in the assay with PC-3 prostate; 16.7% in the assay with SK-MEL-5 melanoma. Also, the growth in the assay with UACC-62 melanoma is 18%; in the assay with LOX IMVI melanoma, 34%; with SK-MEL-28 melanoma, 28.6%; in the assay with SK-MEL-2 melanoma, 5.35% (active); with EKVX NSCLC, 60.5%; in the assay on SN12C renal it was 55.1%. In addition, the growth in the assay with UO-31 renal was 45.5%; in the assay with TK-10 renal it was 61%; in the assay on ACHN renal, 59.9%; with CAKI-1 renal, 52.6%; with A498 renal, 8.44% (active); in the assay with CCRF-CEM leukemia, 46.4%. Moreover, the growth in the assay on MOLT-4 leukemia is 35.7%.
